# T cruzi growth-1 – inhibitors of T. cruzi proliferation; T. cruzi beta-gal in NIH3T3, GalScreen luminescence, 90 h; inhibition, % at 8.34 µM; 77,000 compounds, 5.9% hits; AID 624255;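 active = mean inhibition above about 93%, with at least 55% of replicates each passing it, limit read from the data, passing the limit was not always enough; inconclusive = only one of those two conditions holds; inactive = neither condition holds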
# C diff HTS – C. difficile growth inhibition. 86,000 compounds, 0.25% hits. AID 1259249. growth activity, negative = inhibition, % at 16 µg/mL (by protocol). Clostridium difficile clinical isolate growth, OD600, 24 h; active compounds read low;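 active = mean growth activity at or below -80% and every replicate also at or below -80%; inconclusive = mean at or below -80% but some replicate above -80%; inactive = mean growth activity above -80%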;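 also: 0% = DMSO wells and -100% = levofloxacin 16 µg/mL wells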
# Pf Dd2 inh – inhibitors of Plasmodium falciparum Dd2 growth. P. falciparum Dd2 growth, SYBR Green, 72 h; active compounds read low. activity change, % at 10 µM. 94,000 compounds, 2.3% hits. AID 1159554; in the data active = activity change below about -80%; inconclusive = no clear call, values can overlap the other calls
# T cruzi growth-2 – blocks T. cruzi growth in NIH3T3 host cells; 5,600 compounds, 72% hits; T. cruzi beta-gal in NIH3T3, GalScreen luminescence, 90 h; inhibition, % at 8.35 µM; shares compounds with T cruzi growth-1; AID 651739;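 active = mean replicate inhibition above about 95% and at least 55% of replicates individually reaching it, limit read from the data; inconclusive = only one of the two criteria is met; inactive = neither criterion is met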
# T cruzi growth-3 – inhibitors of T. cruzi proliferation; 5,600 compounds, 21% hits; shares compounds with T cruzi growth-1; T. cruzi beta-gal in NIH3T3, GalScreen luminescence, 90 h; inhibition, % at 2.09 µM;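 active = mean inhibition above about 95%, with at least 55% of replicates also reaching it, limit read from the data; inconclusive = meets just one of the two conditions; inactive = meets neither condition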;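 also: plate controls were neutral control median for no effect and positive control median for full effect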
# 3T3 cytotox – kills mouse NIH/3T3 fibroblasts; AID 651742; cytotoxicity (signal decrease), % at 8.35 µM; 5,600 compounds, 14% hits; shares compounds with T cruzi growth-1; NIH/3T3 viability, CellTiter-Glo ATP luminescence, 90 h;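 active = mean signal decrease across replicates above about 35% based on untreated-well scatter, with enough replicates individually passing, limit read from the data; inconclusive = no rule stated though some were filed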;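 also: 0% = median of neutral control wells and 100% = median of positive control wells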
# NIH3T3 tox 2 – cytotoxicity in mouse NIH/3T3 fibroblasts; shares compounds with T cruzi growth-1; NIH/3T3 viability, CellTiter-Glo ATP luminescence, 90 h; inhibition, % at 24.9 µM; 5,600 compounds, 56% hits; AID 651744;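 active = mean loss of cell viability signal at or above a set limit, and enough replicates individually reaching it; inconclusive = meets only the mean limit or only the replicate share; inactive = meets neither condition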;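 also: 0% = median of neutral control wells and 100% = median of positive control wells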
# * = called active by the depositor; ? = inconclusive; . = not tested or not shown; ! = a repeat was not active. Compounds with a hit are over-represented: about 6.7% of the library has one in this group of screens.
SMILES,T cruzi growth-1,C diff HTS,Pf Dd2 inh,T cruzi growth-2,T cruzi growth-3,3T3 cytotox,NIH3T3 tox 2
Cc1ccc(S(=O)(=O)NC[C@@H]2CC[C@@H]3[C@@H](CN3Cc3cc(F)ccc3F)O2)cc1,.,-8,2,.,.,.,.
CCC(=O)N1CCCCN2[C@@H](CO)[C@@H](c3ccc(-c4ccc(F)cc4)cc3)[C@@H]2C1,107*,4,-59,79,69,16,70*
COc1ccc(S(=O)(=O)Nc2ccc3c(c2)C(=O)N([C@@H](C)CO)C[C@H](C)[C@@H](CN(C)CC2CC2)O3)cc1,.,0,8,.,.,.,.
CNC[C@@H]1Oc2ncc(C#Cc3ccccc3F)cc2C(=O)N([C@@H](C)CO)C[C@@H]1C,.,.,-63,.,.,.,.
C[C@H]1CCCCO[C@@H](CN(C)C(=O)Nc2ccc3c(c2)OCO3)[C@@H](C)CN([C@@H](C)CO)C(=O)c2cc(NC(=O)Nc3ccc(F)cc3)ccc2O1,103*,5,-56,106*,75,-1,-9
C[C@@H]1CN([C@@H](C)CO)S(=O)(=O)c2ccc(-c3cccc(C#N)c3)cc2O[C@@H]1CN(C)C(=O)c1ccc(F)cc1,109*!,-2,-15,97*,91,?,73*
CC(=O)N(C)C[C@H]1Oc2cc(C#Cc3cccnc3)ccc2S(=O)(=O)N([C@@H](C)CO)C[C@@H]1C,9,-4,-1,.,.,.,.
C/C=C/c1ccc2c(c1)O[C@H](CNC)[C@@H](C)CN([C@H](C)CO)S2(=O)=O,.,.,-14,.,.,.,.
O=C(C[C@@H]1C[C@@H]2c3cc(NS(=O)(=O)c4ccc(F)cc4)ccc3O[C@@H]2[C@@H](CO)O1)NCc1ccc(Oc2ccccc2)cc1,18,.,-63,.,.,.,.
C[C@H]1CN([C@@H](C)CO)C(=O)Cc2cc(NC(=O)Nc3ccc(C(F)(F)F)cc3)ccc2O[C@H]1CN(C)Cc1ccccc1,19,8,-16,.,.,.,.
C[C@@H]1CCCCO[C@H](CN(C)C(=O)Nc2ccc3c(c2)OCO3)[C@H](C)CN([C@H](C)CO)C(=O)c2cc(NC(=O)CCCN(C)C)ccc2O1,104*,3,-54,6,2,-1,8
CCC(=O)N1CC2(C1)[C@H](c1ccc(-c3ccccc3C)cc1)[C@@H](CO)N2C(C)=O,.,-4,-37,.,.,.,.
C[C@@H]1CCCCO[C@H](CN(C)S(=O)(=O)c2ccc(Cl)cc2)[C@H](C)CN([C@@H](C)CO)C(=O)c2cc(N(C)C)ccc2O1,86,-8,-23,.,.,.,.
O=C([C@@H]1[C@@H](CO)[C@@H]2Cn3c(ccc(-c4cccc(F)c4)c3=O)[C@@H]2N1Cc1cocn1)N1CCCCC1,83,-1,-7,.,.,.,.
COc1ccccc1-c1ccc2c(c1)O[C@@H](CN(C)S(=O)(=O)c1ccccc1)[C@H](C)CN([C@H](C)CO)S2(=O)=O,?,7,-82*,105*,50,37*,39*
CC(C)(O)C#Cc1ccc([C@H]2[C@H]3CN(Cc4ccccc4F)CCCCN3[C@H]2CO)cc1,44,4,-22,.,.,.,.
C[C@H](CO)N1C[C@H](C)[C@H](CN(C)Cc2ccncc2)OCCCC[C@H](C)Oc2ccc(NC(=O)CCC(F)(F)F)cc2C1=O,54,2,.,.,.,.,.
CC(C)CC#Cc1ccc2c(c1)O[C@@H](CN(C)Cc1cncnc1)[C@@H](C)CN([C@@H](C)CO)S2(=O)=O,70,1,-18,.,.,.,.
O=C(c1ccccc1F)N1CC[C@@H]2[C@H]1c1cc(-c3ccc(F)cc3)ccc1N[C@@H]2CO,94,-9,5,.,.,.,.
C[C@H]1CN([C@@H](C)CO)C(=O)CCCn2cc(nn2)CO[C@H]1CN(C)C(=O)Nc1ccc2c(c1)OCO2,55,-4,10,.,.,.,.
C[C@H](CO)N1C[C@H](C)[C@@H](CN(C)Cc2ccc3c(c2)OCO3)Oc2ccc(NC(=O)CCCCCC(=O)Nc3ccccc3N)cc2C1=O,.,1,-78,.,.,.,.
COc1cccc(C#Cc2ccc([C@H]3[C@@H](C#N)N(C(=O)C4CC4)[C@@H]3CO)cc2)c1,100*,1,-37,99*,107*,0,16
O=C(Nc1cccc(F)c1)N1CCCCN2[C@H](CO)[C@@H](c3ccc(-c4ccncc4)cc3)[C@@H]2C1,103*,11,-69,113*,50,36*,31*
O=C(C[C@H]1CC[C@H]2[C@@H](COC[C@H](O)CN2Cc2cccc(Cl)c2)O1)Nc1nccs1,133*,4,-49,?,25,23,20
C[C@@H]1CCCCO[C@H](CN(C)C(=O)Nc2cccc3ccccc23)[C@H](C)CN([C@H](C)CO)C(=O)c2cc(NS(=O)(=O)c3ccc(Cl)cc3)ccc2O1,105*,2,-76,108*,113*,9,-1
